According to paper PMC4336329 (PLoS ONE, 2015):
Hit rate of the full screen: of about 310,000 compounds, about 14,000 (4.5%) showed an effect of 50% or more. Effects have a minus sign here. The sample holds strong results, similar compounds and a random draw of the others, so the mix is not that of the screen.

Biological target: human ether-à-go-go-related gene (hERG) potassium channel (human, UniProt Q12809)
Test: primary screen, population patch clamp on CHO cells stably expressing hERG; higher = less effect of the substance
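Further: peak tail current of the secondary pulse compared with the same well before compound.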

Sequence of human ether-à-go-go-related gene (hERG) potassium channel (Q12809 whole entry, looked up): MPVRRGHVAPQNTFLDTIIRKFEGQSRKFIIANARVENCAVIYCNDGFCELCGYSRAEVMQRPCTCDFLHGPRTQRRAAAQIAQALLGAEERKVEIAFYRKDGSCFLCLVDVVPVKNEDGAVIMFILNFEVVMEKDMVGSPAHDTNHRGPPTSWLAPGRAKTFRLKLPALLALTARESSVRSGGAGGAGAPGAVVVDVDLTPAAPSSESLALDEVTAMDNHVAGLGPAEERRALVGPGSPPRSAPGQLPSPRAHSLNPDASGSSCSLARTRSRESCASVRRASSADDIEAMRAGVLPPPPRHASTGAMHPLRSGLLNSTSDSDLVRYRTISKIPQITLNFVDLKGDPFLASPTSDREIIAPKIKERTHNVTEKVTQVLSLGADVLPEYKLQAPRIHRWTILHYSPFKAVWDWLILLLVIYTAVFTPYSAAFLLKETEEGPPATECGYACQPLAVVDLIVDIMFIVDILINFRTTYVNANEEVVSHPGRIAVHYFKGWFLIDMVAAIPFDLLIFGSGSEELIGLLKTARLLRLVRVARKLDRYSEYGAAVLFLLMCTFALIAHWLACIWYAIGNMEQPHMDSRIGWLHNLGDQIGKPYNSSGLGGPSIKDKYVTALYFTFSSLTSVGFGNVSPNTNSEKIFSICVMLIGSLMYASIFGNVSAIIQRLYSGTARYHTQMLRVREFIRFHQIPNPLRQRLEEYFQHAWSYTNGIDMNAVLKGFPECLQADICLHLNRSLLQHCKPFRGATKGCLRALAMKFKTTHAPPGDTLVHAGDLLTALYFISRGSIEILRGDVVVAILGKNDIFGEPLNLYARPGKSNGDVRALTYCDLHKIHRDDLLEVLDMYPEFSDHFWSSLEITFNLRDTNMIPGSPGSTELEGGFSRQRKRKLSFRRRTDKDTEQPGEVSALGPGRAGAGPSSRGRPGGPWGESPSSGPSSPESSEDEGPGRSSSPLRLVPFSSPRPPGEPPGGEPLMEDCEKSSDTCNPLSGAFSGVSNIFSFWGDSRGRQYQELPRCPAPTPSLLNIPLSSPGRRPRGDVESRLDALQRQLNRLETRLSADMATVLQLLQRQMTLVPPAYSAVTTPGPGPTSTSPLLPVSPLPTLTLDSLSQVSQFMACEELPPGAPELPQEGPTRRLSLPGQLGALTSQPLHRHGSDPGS

| SMILES | hERG current change (%, negative = inhibition) at 10uM [%] |
| --- | --- |
| Clc1ccc2c(c1)-c1nnc(Br)n1-c1ccccc1S2 | -52.5 |
| CCC(=NCCN1CCOCC1)c1c(O)n(C2CCCCC2)c(=O)[nH]c1=O | -6.76 |
| O=C(c1ccc(F)c(S(=O)(=O)N2CCOCC2)c1)N(CCc1ccccc1)Cc1ccccc1 | -68.3 |
| COc1ccc(-c2nc3cnccn3c2NCc2ccccc2)cc1SC1CCCCC1.O=C(O)C(F)(F)F | 2.68 |
| Cc1ccc(NC(=O)CSc2nc(N)cc(N)n2)cc1S(=O)(=O)N1CCOCC1 | 7.71 |
| O=C(OCc1cc(=O)oc2cc(O)ccc12)c1cc(S(=O)(=O)N2CCOCC2)ccc1F | 5.32 |
| Cc1ccc(-c2cnn(-c3cccc(C(F)(F)F)c3)c2N)cc1 | -3.62 |
| O=C(c1ccco1)N1CCN(c2nc(C3CC3)nc3sc4c(c23)CCCC4)CC1 | -29.7 |
| CCCNc1c(NS(=O)(=O)c2ccc3c(c2)CCCC3)c(=O)oc2ccccc12 | 8.8 |
| Cc1cccc(NC(=O)CSCC(=O)N2CCN(C(=O)c3ccco3)CC2)c1 | -30.5 |
| COc1cc(NC(=O)[C@@H](NC(=O)c2ccco2)C(C)C)c(OC)cc1NC(=O)c1ccccc1 | -36 |
| CCCOc1ccc(C(C)(O)CN2CCOCC2)cc1 (stereo not shown) | 15.6 |
| CCOC(=O)CN(C(=O)c1ccccc1[N+](=O)[O-])C(C)(C)C | 9.73 |
| c1ccc(Sc2ncccn2)nc1 | 12.2 |
| CCOC(=O)C1CCN(C(=O)COC(=O)c2ccccc2C(=O)c2ccc(Cl)cc2)CC1 | -50.4 |
| N#Cc1ccc(C(=O)Nc2ccc([N+](=O)[O-])cc2)c(F)c1 | 4.42 |
| Cc1ccccc1OC(=O)Cn1c(C(F)(F)F)nc2ccccc21 | 3.95 |
| CCOc1ccc2c(c1)sc(N)[n+]2Cc1cc(C)cc2cccnc12.[Br-] | -74.9 |
| COc1cccc(CN(C)CC(=O)NCc2ccccc2Cl)c1OC | -7.66 |
| O=S(=O)(NCc1cccnc1)c1ccc(Cl)s1 | 6.91 |
| COc1ccccc1-c1nn(-c2ccccc2)cc1C(=O)NCC(c1ccco1)N1CCCC1 (stereo not shown) | -53 |
| CCN(CC(=O)Nc1c(F)cccc1F)C(=O)CCNS(=O)(=O)c1ccc(C)c(C)c1 | 1.26 |

| SMILES | hERG current change (%, negative = inhibition) at 10uM [%] |
| --- | --- |
| COC(=O)c1cccc(CSc2nnc(-c3ccco3)n2-c2ccccc2)c1 | -33.9 |
| CCN(c1ccccc1)S(=O)(=O)c1cccc(C(=O)NCC(c2cccs2)N2CCOCC2)c1 (stereo not shown) | -18.7 |
| O=C(N/N=C/c1ccc(-c2cccc(C(F)(F)F)c2)o1)c1ccccc1Br | 3.21 |
| COCCNC(=O)CCc1nnc(Cc2ccc(-c3ccccc3)cc2)o1 | 14.5 |
| CCN(Cc1ccccc1)S(=O)(=O)c1ccc(C(=O)N(CCCN(C)C)c2nc3cc4c(cc3s2)OCO4)cc1.Cl | -45.2 |
| Cc1cc(C)cc(OCC(=O)NCC2CCCO2)c1 (stereo not shown) | -11.8 |
| O=C(NCC1(N2CCCCC2)CCCCC1)c1cccc(NS(=O)(=O)c2ccccc2)c1 | -64.4 |
| Cc1cccc(-n2c(SCC(=O)Nc3nonc3C)nnc2-c2ccoc2C)c1 | -78.9 |
| CCCCCn1c(=N)n(CC(O)COc2ccccc2OC)c2ccccc21 (stereo not shown) | -75.9 |
| COC(=O)c1ccc(N2CCOCC2)c(NC(=O)c2ccc(Br)o2)c1 | 7.34 |
| COc1cc(CNCCN(C)C)c(Br)cc1OCC(=O)NCc1ccccc1 | -29.2 |
| CC(=O)c1ccc(OCC(O)CN2CCN(CC(O)COc3ccc(C(C)=O)cc3)CC2)cc1 (stereo not shown) | -39.4 |
| COc1cc(C)c(Br)cc1S(=O)(=O)NCCN1CCOCC1 | 12.5 |
| CSCCC(=O)N1CCCC(N2CCN(c3cccc(C(F)(F)F)c3)CC2)C1 (stereo not shown) | -40.4 |
| COc1ccccc1-c1cnn2c(N3CCOCC3)cc(C)nc12 | 23.9 |
| Clc1ccc(-c2csc(Nc3cccnc3)n2)cc1 | 13.5 |
| COc1cccc(OCC(O)CN2CCN(c3ccc(F)cc3)CC2)c1.Cl (stereo not shown) | -58.6 |
| O=C(CSc1ccc(-c2cccs2)nn1)NCc1ccccc1Cl | -28.7 |
| CCN(Cc1nc2cc(OC)c(OC)cc2c(=O)[nH]1)C(=O)c1ccc(S(=O)(=O)N(C)C)cc1 | 4.07 |
| COc1ccc(S(=O)(=O)NCc2cccs2)cc1 | 2.67 |
| CN(N=Nc1ccc([N+](=O)[O-])cc1)c1ccccc1 | 15 |
| O=C(CN1C(=O)NC(c2ccccc2)(c2ccccc2)C1=O)NC1CCS(=O)(=O)C1 (stereo not shown) | 5.23 |

| SMILES | hERG current change (%, negative = inhibition) at 10uM [%] |
| --- | --- |
| CCOc1cc(/C=N/NC(=O)c2ccncc2)ccc1OS(C)(=O)=O | -3.33 |
| CCc1ccc2oc(=O)cc(CN3CCCCC3C)c2c1.Cl (stereo not shown) | -16.7 |
| COC(=O)c1ccccc1OCCCN(C)C.O=C(O)C(=O)O | -17.4 |
| CCc1ccc(C(=O)c2cncc(Br)c2)cc1 | -18.3 |
| COc1ccc(CN2CCN(CCc3ccccc3)C(CCO)C2)c(O)c1 (stereo not shown) | -71.7 |
| O=C(c1cc2sccc2n1Cc1ccccc1)N1CCN(c2nc3ccccc3s2)CC1 | -17 |
| O=C(CN1CCCCCC1)N/N=C/c1cccc(Cl)c1 | -37.5 |
| CCC1=NN2C(=N)/C(=C\c3cccn3-c3ccc(C)cc3C)C(=O)N=C2S1 | -5.33 |
| CCOC(=O)C1(Cc2cccc(OC)c2)CCN(Cc2ccccc2)CC1 | -40.3 |
| Cc1cc(S(=O)(=O)N2CCCC(C(=O)Nc3ccc(C(=O)O)cc3)C2)ccc1Cl (stereo not shown) | 10.2 |
| Cc1n[nH]c(=O)nc1NCc1ccccc1Cl | 3.23 |
| CCC(=O)NCCn1c(C)cc2ccccc21 | -0.267 |
| COc1cccc(C2=CC(c3cccs3)n3nnnc3N2)c1 (stereo not shown) | 14.5 |
| COc1ccc(Br)cc1/C=N/Nc1ccccn1 | 14.8 |
| O=C(CCN1C(=O)c2cccc3cccc(c23)C1=O)N1CCOCC1 | 19.9 |
| CCc1ccc(-c2nc3ccc(Br)cc3c(C(=O)O)c2C)s1 | 19.1 |
| O=C(CCC1CCCCC1)NCc1ccccn1 | -10.8 |
| O=S(=O)(Cc1ccccc1Cl)N1CCCCC1 | 1.5 |
| COc1ccc(-c2c(NC(=O)c3ccco3)oc3ccc(Cl)cc3c2=O)cc1 | 19.7 |
| Cc1cc(C(=O)NCC(=O)OCC(=O)NCC2CCCO2)ccc1[N+](=O)[O-] (stereo not shown) | 15.3 |
| Cc1ccc(CN2C3=NCCN3c3ccccc32)cc1.Cl | -68.3 |
| CCc1ccc(-n2c(SCc3c(C)noc3C)nnc2-c2ccncc2)cc1 | -36.6 |

| SMILES | hERG current change (%, negative = inhibition) at 10uM [%] |
| --- | --- |
| COc1ccccc1NC(=O)NNC(=O)C(C)Oc1ccc2ccccc2c1 (stereo not shown) | 9.36 |
| O=C(COc1ccc(Br)cc1Cl)NNC(=O)c1ccccc1 | 2.57 |
| O=C(CSc1nnc(C2CC2)n1CC1CCCO1)Nc1ccc(Cl)cc1 (stereo not shown) | -56.8 |
| O=C(CSc1nnc(-c2ccccc2)o1)NC1CCCCC1 | -16.6 |
| Cc1ccc2occ(CN3CC4CC(C3)c3cccc(=O)n3C4)c(=O)c2c1 (stereo not shown) | -63.9 |
| C=CCNc1scc(-c2ccccc2)[n+]1CC=C.[Br-] | -21.4 |
| CCCN(CCC)CCN1C(=O)C2C(C(=O)Nc3cccc(SC)c3)C3C=CC2(O3)C1C(=O)NC1CCCCC1 (stereo not shown) | -68.2 |
| Cc1ccc(-n2nc(C)c(Sc3ccccc3[N+](=O)[O-])c2N)cc1 | -17.2 |
| Cl.c1ccc2c(c1)oc1c(N3CCOCC3)ncnc12 | 9.53 |
| Cc1ccc(C)c2c(N)c3c(nc12)CCCCC3.O=C(O)c1cncc(Br)c1 | -88.4 |
| Cn1c(NCc2cccc(Br)c2)nc2ccccc21 | -22.2 |
| C=CCn1c(SCC(=O)Nc2c(C)cccc2C)nnc1-c1cnccn1 | -2.77 |
| CC(C)c1nc(=S)n(-c2ccccc2)[nH]1 | 17.5 |
| CN1CCN(S(=O)(=O)c2ccc(NC(=O)c3ccccc3Cl)cc2)CC1 | 8.9 |
| Cl.O=C1c2ccccc2C(=O)N1CC#CCN1CCN(C2CCCCC2)CC1 | -40.8 |
| C=CCn1c(NCc2ccc(OC)cc2O)nc2ccccc21 | -23.1 |
| CC(=O)N(CCc1cccc(C)c1)Cc1cc2cc(C)ccc2[nH]c1=O | -5.71 |
| S=C(NC1CCCCC1)N(CCc1nc2ccccc2[nH]1)C1CCCC1 | 4.83 |
| CCOC(=O)C1CCCN(C2CCN(Cc3nc(Cc4ccccc4)no3)CC2)C1 (stereo not shown) | -60.3 |
